Vif-A3F inh = Vif-A3F binding inhibition | HeLa A3F-eYFP + Vif (tagged APOBEC3F with the HIV-1 protein that degrades it), YFP fluorescence increase | Potency, µM (doses to about 46.1 µM), without a hit: top-dose activity, negative = active | 390,000 compounds, 0.2% hits; note: potency is the fitted concentration of half-maximal effect; % of control where 0% means no effect; nearly all actives have a fitted effect of over 65% in size
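HeLa cells stably expressing Vif plus C-terminally eYFP-tagged A3F were seeded, incubated overnight at 37 deg C, dosed with compound, incubated overnight again at 37 deg C. Yellow fluorescence (Ex 488/Em 500-530) reported blocked Vif-mediated A3F-eYFP degradation.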
Vif-A3G inh = blocks the Vif interaction with human APOBEC3G. Q9HC16. HeLa A3G-eYFP + Vif (tagged APOBEC3G with the HIV-1 protein that degrades it), YFP fluorescence, overnight. Potency, µM (titrated, usually from 46.1 µM), inactives show at the highest dose activity, negative = active, hits mostly inhibitors. 410,000 compounds, 0.076% hits. AID 602310; note: potency is the fitted concentration of half-maximal effect; % is set by controls: 0 for no effect and ±100 for the full control effect; nearly all actives have a fitted effect of over 60% in size
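HeLa cells stably expressing Vif and C-terminally eYFP-tagged A3G, seeded overnight at 37 deg C, then exposed to compound by pintool overnight at 37 deg C. Rise in yellow fluorescence (Ex 488/Em 500-530, Acumen) marks blocked Vif-driven A3G degradation.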
TRPML1 blocker = inhibitors of human TRPML1 channel; Q9GZU1; TRPML1-inducible cells, Ca2+ dye fluorescence, FDSS; stronger effect = lower value; inhibition of EC80 agonist-evoked calcium signal; activity change, negative = inhibition, % (concentration not given with the values); 390,000 compounds, 0.02% hits; AID 624415; in the data active = activity change below about -50%; inconclusive = between about -30% and that limit;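 note: stimulus is agonist 54-4 at its EC80 concentration; % is set by controls: 0 for no effect and ±100 for the full control effect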
Target sequence (Q9GZU1 whole entry, looked up): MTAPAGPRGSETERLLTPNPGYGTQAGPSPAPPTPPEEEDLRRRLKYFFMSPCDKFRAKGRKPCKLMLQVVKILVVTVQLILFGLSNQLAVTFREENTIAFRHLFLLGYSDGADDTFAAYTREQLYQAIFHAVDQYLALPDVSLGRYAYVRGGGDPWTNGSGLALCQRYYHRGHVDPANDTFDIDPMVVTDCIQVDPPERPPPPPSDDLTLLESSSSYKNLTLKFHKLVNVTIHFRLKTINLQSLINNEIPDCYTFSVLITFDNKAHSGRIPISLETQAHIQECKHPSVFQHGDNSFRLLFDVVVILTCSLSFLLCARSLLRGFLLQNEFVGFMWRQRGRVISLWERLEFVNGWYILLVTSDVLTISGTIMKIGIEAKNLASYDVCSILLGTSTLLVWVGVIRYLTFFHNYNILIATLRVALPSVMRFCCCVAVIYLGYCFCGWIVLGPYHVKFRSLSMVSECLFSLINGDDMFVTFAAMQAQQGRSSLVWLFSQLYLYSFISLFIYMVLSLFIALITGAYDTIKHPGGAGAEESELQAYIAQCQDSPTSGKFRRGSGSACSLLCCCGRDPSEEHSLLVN
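Tet-induced TRPML1-DL cells loaded with Ca8 no-wash calcium dye were read kinetically on FDSS. Compound addition was followed by EC80 agonist 54-4 (4 uM final); inhibition was read over 110 s.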
TRPML1 agonist = agonists of human TRPML1 channel. Q9GZU1. TRPML1-expressing cells, Ca2+ dye fluorescence, FDSS. 410,000 compounds, 0.12% hits. activation, % (no concentration beside the values); in the data active = activation above about 50%; inconclusive = mostly about 30% to 49%; note: 0% is about no effect
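In this qHTS format, compounds were pin-transferred onto Ca8-dye-loaded TRPML1-DL cells induced with Tet overnight, and intracellular Ca2+ fluorescence was recorded kinetically for 110 s after a 10 s baseline. A subsequent 4uM final 54-4 (EC80) addition followed by a second 110 s read served as the antagonist phase.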
GRP78 ERSR act = inducers of ER stress response in human glioma cells | 420,000 compounds, 0.02% hits | U87-MG GRP78 promoter luciferase reporter, 16 h | AID 602332 | Potency, µM, without a hit: at the top dose activation, usual class: activators; note: potency is the fitted concentration of half-maximal effect; series mostly up to about 76 µM; % of control where 0% means no effect; nearly all actives have a fitted effect of over 35% in size
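Stably transfected U87-MG glioma cells carrying a GRP78-based luciferase sensor; 16 h compound incubation. Luminescence end-point read 10 min after Bright-Glo addition at room temperature.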
ALOX12 inh = blocks human arachidonate 12S-lipoxygenase | 580,000 compounds, 1.1% hits | purified 12hLO, xylenol orange hydroperoxide absorbance | Potency, µM (titrated, usually from 108 µM), inactives show at the highest dose activity change, negative = inhibition, actives largely listed as inhibitors | AID 1671190 | P18054; note: potency is the fitted concentration of half-maximal effect; % is set by controls: 0 for no effect and ±100 for the full control effect
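Purified human 12hLO (150 nM final) in 25 mM Hepes, 0.01% Triton X-100, pH 7.0 was preincubated 15 min at room temperature with compound. Then 40 uM arachidonic acid was added, 30 min. Hydroperoxide was read by Fe-XO absorbance ratio 573/405 nm.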
* = called active by the depositor; ! = a repeat was not active; [ ] = another dose, or the depositor's remark. Rows were chosen to be rich in hits. Some 1.3% of all compounds tested hit in one or more screens of this group. Unless noted, calls come from the whole dose curve; as a rule, active = well fitted curve in the direction sought with a large enough effect; inconclusive = small, poorly fitted or top-dose-only effect, or another doubt; inactive = no such curve, though single readings can be large; an effect the other way counts as inactive or inconclusive.

How did CC(C(=O)Nc1cc([N+](=O)[O-])ccc1Cl)N1CCN(c2ccc(O)cc2)CC1 (stereo not drawn) do in these assays?
Vif-A3F inh: 1.9%; Vif-A3G inh: 1.0%; TRPML1 blocker: -2.7; TRPML1 agonist: 0.9; GRP78 ERSR act: -3.7%; ALOX12 inh: inconclusive

Results for COC(=O)c1ccc(C)cc1C1CN=NC12Cc1cc(C)ccc1C2=O (stereo not drawn) ?
Vif-A3F inh: -0.5%; Vif-A3G inh: inconclusive; TRPML1 blocker: -21.6; TRPML1 agonist: 95.4*; GRP78 ERSR act: 5.7%; ALOX12 inh: inconclusive

How did O=C(CC(=O)c1cc(Cl)ccc1O)c1ccccc1 do in these assays?
Vif-A3F inh: -21.2%; Vif-A3G inh: -10.8%; TRPML1 blocker: 5.3; TRPML1 agonist: 0.3; GRP78 ERSR act: 1.4%; ALOX12 inh: -6.6%

Results for CC(=O)Nc1ccc(S(=O)(=O)Nc2cccn(Cc3ccc(C)cc3)c2=O)cc1 ?
Vif-A3F inh: 9.5%; Vif-A3G inh: 0.9%; TRPML1 blocker: -10.5; TRPML1 agonist: -0.4; GRP78 ERSR act: -4.7%; ALOX12 inh: 0.3%

How did CCN(CC)c1ccc(/C=N/N2C(=O)c3ccccc3C2=O)cc1 do in these assays?
Vif-A3F inh: 4.2%; Vif-A3G inh: -1.5%; TRPML1 blocker: 14.2; TRPML1 agonist: 1.4; GRP78 ERSR act: 3.8%; ALOX12 inh: 4.1%

What do the screens show for `CCOC(=O)CSC1=NC(=O)/C(=C/c2ccc(Br)cc2)S1`?
Vif-A3F inh: 1.6%; Vif-A3G inh: -15.0%; TRPML1 blocker: 11.7; TRPML1 agonist: 0.0; GRP78 ERSR act: -7.7%; ALOX12 inh: 39.8µM*

What do the screens show for `OC1=C(O)c2nc3cc(F)ccc3nc21`?
Vif-A3F inh: 4.1%; Vif-A3G inh: 1.3%; TRPML1 blocker: -2.7; TRPML1 agonist: 1.3; GRP78 ERSR act: 1.7%; ALOX12 inh: 0.0%

How did Cc1ccc(NS(=O)(=O)c2ccc(NC(=O)CSc3ccc(Cl)cc3)cc2)c(C)c1 do in these assays?
Vif-A3F inh: -4.4%; Vif-A3G inh: -2.6%; TRPML1 blocker: 35.7; TRPML1 agonist: 0.8; GRP78 ERSR act: -4.4%; ALOX12 inh: 31.6µM*

What do the screens show for `COc1ccc(NC(=O)CN(C)S(=O)(=O)c2ccc3c(c2)c(=O)n(C)c(=O)n3C)cc1`?
Vif-A3F inh: -6.7%; Vif-A3G inh: -6.7%; TRPML1 blocker: -87.2*!; TRPML1 agonist: 0.2; GRP78 ERSR act: -0.7%; ALOX12 inh: -6.1%

How did Cc1ccc(S(=O)(=O)N2CCc3ccccc3C2CN2C(=O)c3ccccc3C2=O)cc1 (stereo not drawn) do in these assays?
Vif-A3F inh: 5.5%; Vif-A3G inh: 4.0%; TRPML1 blocker: -19.1; TRPML1 agonist: 87.5*; GRP78 ERSR act: -4.4%; ALOX12 inh: -4.7%

Results for CC1CCCCN1C(=O)CN1C(=O)N(c2cc(F)ccc2F)S(=O)(=O)c2ccccc21 (stereo not drawn) ?
ALOX12 inh: 6.1%

How did COc1ccc(N(CC(F)(F)F)C(=O)Cn2cnc3c2c(=O)n(C)c(=O)n3C)cc1 do in these assays?
ALOX12 inh: -23.4%

Results for CCOC(=O)N1CCc2c(sc3c2C(=O)NC(c2ccc(N(C)C)cc2)N3)C1 (stereo not drawn) ?
Vif-A3F inh: 11.2µM*; Vif-A3G inh: inconclusive; TRPML1 blocker: 16.1; TRPML1 agonist: -0.6; GRP78 ERSR act: -0.2%; ALOX12 inh: -21.2%

What do the screens show for `O=C(NC(=S)Nc1ccc(Cl)cc1)c1ccccc1`?
Vif-A3F inh: 0.9%; Vif-A3G inh: 0.7%; TRPML1 blocker: -4.5; TRPML1 agonist: 0.8; GRP78 ERSR act: -1.4%; ALOX12 inh: 44.7µM*

What do the screens show for `O=C(OCc1csc(-c2ccccc2)n1)c1ccc(S(=O)(=O)N2CCOCC2)cc1`?
ALOX12 inh: 2.5%

Results for N#CC(C#N)=C1C=C2C=C(N3CCCCCC3)CCC2CC1 (stereo not drawn) ?
Vif-A3F inh: inconclusive; Vif-A3G inh: 9.9%; TRPML1 blocker: -16.1; TRPML1 agonist: 100.0*; GRP78 ERSR act: -2.5%; ALOX12 inh: -7.8%

Results for Cc1ncsc1CN1C[C@@H](NC(=O)c2cccnc2)C[C@H]1CO ?
ALOX12 inh: 14.1µM*

What do the screens show for `CCCCn1c(NC(=O)c2ccccc2)c(C#N)c2nc3ccccc3nc21`?
Vif-A3F inh: inconclusive; Vif-A3G inh: inconclusive; TRPML1 blocker: 2.5; TRPML1 agonist: 8.0; GRP78 ERSR act: -3.7%; ALOX12 inh: -28.0%

Results for COc1cc(/C=C2/SC(=S)N(CCC(=O)Nc3ccccc3)C2=O)cc(OC)c1OC ?
Vif-A3F inh: 11.2µM*; Vif-A3G inh: inconclusive; TRPML1 blocker: 19.8; TRPML1 agonist: 5.7; GRP78 ERSR act: -3.6%; ALOX12 inh: -16.7%

Results for CCCOc1c(Cl)cc(C(=O)Nc2nnc(CC)s2)cc1OC ?
ALOX12 inh: 57.3%

How did CCN(CC)c1ccc(/C=N/N2CC(=O)NC2=S)cc1 do in these assays?
Vif-A3F inh: inconclusive; Vif-A3G inh: 3.2%; TRPML1 blocker: -13.1; TRPML1 agonist: 1.9; GRP78 ERSR act: -1.4%; ALOX12 inh: 3.55µM*

What do the screens show for `Oc1c(CN2CCOCC2)cc(-c2ccccc2)cc1CN1CCOCC1`?
Vif-A3F inh: -5.6%; Vif-A3G inh: -4.4%; TRPML1 blocker: -6.6; TRPML1 agonist: 0.0; GRP78 ERSR act: -2.2%; ALOX12 inh: -0.3%

How did Fc1ccccc1-n1c(C23CC4CC(CC(C4)C2)C3)n[nH]c1=S do in these assays?
ALOX12 inh: 14.1µM*

What do the screens show for `Cc1ccc(CN(Cc2ccco2)C(=O)c2cc3ccccc3oc2=O)cc1`?
ALOX12 inh: -10.9%

Results for Cc1ccc(O)c(NC(=O)CSc2ccc(Cl)cc2)c1 ?
Vif-A3F inh: 5.0%; Vif-A3G inh: -0.4%; TRPML1 blocker: -5.4; TRPML1 agonist: 0.7; GRP78 ERSR act: -2.4%; ALOX12 inh: -14.6%

Results for CCOC(=O)C1=C[C@@H](C)N(S(=O)(=O)c2ccc(C)cc2)[C@H]1c1ccccc1 ?
Vif-A3G inh: -4.0%; TRPML1 blocker: -3.7; TRPML1 agonist: 0.4; GRP78 ERSR act: -2.3%; ALOX12 inh: inconclusive

What do the screens show for `COC(=O)C1=C(C)N(Cc2ccccc2)C(=S)N[C@H]1c1ccccc1`?
Vif-A3F inh: inconclusive; Vif-A3G inh: -8.2%; TRPML1 blocker: -22.5; TRPML1 agonist: 64.6*; GRP78 ERSR act: -4.9%; ALOX12 inh: inconclusive

Results for COC(=O)c1ccc(C2/C(=C(\O)c3ccc4c(c3)OCCO4)C(=O)C(=O)N2c2nnc(C)s2)cc1 (stereo not drawn) ?
Vif-A3F inh: 4.8%; Vif-A3G inh: 0.9%; TRPML1 blocker: 17.6; TRPML1 agonist: 2.6; GRP78 ERSR act: 8.4%; ALOX12 inh: inconclusive

Results for Cc1cccc(NC(=O)N2CC=C(c3c[nH]c4ccccc34)CC2)c1C ?
Vif-A3F inh: 11.2µM*; Vif-A3G inh: inconclusive; TRPML1 blocker: -7.4; TRPML1 agonist: 3.5; GRP78 ERSR act: 0.8%; ALOX12 inh: 36.9%

What do the screens show for `Cc1ccc2cc(C3CC(c4ccco4)=NN3S(C)(=O)=O)c(Cl)nc2c1` (stereo not drawn)?
Vif-A3F inh: inconclusive; Vif-A3G inh: -6.9%; TRPML1 blocker: -9.1; TRPML1 agonist: 0.6; GRP78 ERSR act: 0.0%; ALOX12 inh: inconclusive

How did CN(C)CCCN=c1cc(-c2ccccc2)oc2ccc(Cl)cc12 do in these assays?
Vif-A3F inh: 1.5%; Vif-A3G inh: -1.9%; TRPML1 blocker: 0.4; TRPML1 agonist: 1.6; GRP78 ERSR act: 4.2%; ALOX12 inh: 35.5µM*

What do the screens show for `CCOC(=O)C1C(=O)C=C(c2ccco2)CC1c1ccccc1` (stereo not drawn)?
ALOX12 inh: 11.2µM*

Results for O=C1CC(c2ccccc2)c2ncn(-c3cc(F)ccc3F)c2N1 (stereo not drawn) ?
ALOX12 inh: 5.01µM*

Source: PubChem
